“And” between values parts separate entries of the source, which are not always exact repeats. Equal values may be shown once. Inconclusive results are not listed. More than one record can exist for a structure, and the calls need not agree. The source made the active and inactive calls. Unless noted, no rule for the calls is given here.
test system: Aerobactin synthetase IucA (Klebsiella pneumoniae); experiment: IucA aerobactin synthetase inhibitors, biochemical, Tocris library, absorbance (AID 1345561); conditions: purified IucA enzyme assay, absorbance (OD) read-out; stronger effect = lower value;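 tested at 8 µM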;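 also: 100% = enzyme without compound and 0% = no enzyme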

Structure (SMILES) | remaining activity
O=C(O)c1cc([N+](=O)[O-])ccc1NCCCc1ccccc1 | 93.2% (inactive)
O=c1c(-c2ccc(O)cc2)coc2cc(O)ccc12 | 111% (inactive)
CC(CCc1ccc(O)cc1)NCCc1ccc(O)c(O)c1 (stereo not given) | 94.6% (inactive)
NC(=O)c1cccc(N)c1 | 96.2% (inactive)
CCN1CCCC1CNC(=O)c1cc(S(N)(=O)=O)ccc1OC (stereo not given) | 107% (inactive)
C[C@@]12C(=O)OC(=O)[C@]1(C)[C@H]1CC[C@@H]2O1 | 119% (inactive)
CCCC(=O)Nc1ncnc2c1ncn2[C@@H]1O[C@@H]2COP(=O)(O)O[C@H]2[C@H]1OC(=O)CCC | 106% (inactive)
CCOC(=O)C1=C(O)C(=O)N(Cc2ccccc2)C1 | 101% (inactive)

test system: not listed separately; experiment: growth inhibition of DIPG glioma cells, dose response, cell-based, SU-DIPG-XVII, MIPE5.0, CellTiter-Glo, qHTS (AID 1347060; cut-off not given, nearly all actives have AC50 up to about 26 µM;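 as to AC50: cells exposed to compound for 48 hours before viability readout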); conditions: SU-DIPG-XVII viability, CellTiter-Glo ATP luminescence

Structure (SMILES) | outcome | AC50
NC(=O)c1cccc(N)c1 | inactive | –
C[C@@]12C(=O)OC(=O)[C@]1(C)[C@H]1CC[C@@H]2O1 | – | 2630 nM (active)
CCOC(=O)C1=C(O)C(=O)N(Cc2ccccc2)C1 | inactive | –

test system: not listed separately; experiment: growth inhibition of DIPG glioma cells, dose response, cell-based, SU-DIPG-XIII, MIPE4.0, CellTiter-Glo, qHTS (AID 1347061; cut-off not given, nearly all actives have AC50 up to about 37 µM;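 also: cells exposed to compound for 48 hours before readout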); conditions: SU-DIPG-XIII viability, CellTiter-Glo ATP luminescence

Structure (SMILES) | outcome
O=c1c(-c2ccc(O)cc2)coc2cc(O)ccc12 | inactive
CC(CCc1ccc(O)cc1)NCCc1ccc(O)c(O)c1 (stereo not given) | inactive
CCN1CCCC1CNC(=O)c1cc(S(N)(=O)=O)ccc1OC (stereo not given) | inactive

test system: not listed separately; experiment: growth inhibition of DIPG glioma cells, dose response, cell-based, JHH-DIPG-1, MIPE4.0, CellTiter-Glo, qHTS (AID 1347062; cut-off not given, nearly all actives have AC50 up to about 27 µM); conditions: JHH-DIPG-1 viability, CellTiter-Glo ATP luminescence

Structure (SMILES) | outcome
O=c1c(-c2ccc(O)cc2)coc2cc(O)ccc12 | inactive
CC(CCc1ccc(O)cc1)NCCc1ccc(O)c(O)c1 (stereo not given) | inactive
NC(=O)c1cccc(N)c1 | inactive
CCN1CCCC1CNC(=O)c1cc(S(N)(=O)=O)ccc1OC (stereo not given) | inactive
CCOC(=O)C1=C(O)C(=O)N(Cc2ccccc2)C1 | inactive

test system: not listed separately; experiment: growth inhibition of DIPG glioma cells, dose response, cell-based, SU-DIPG-IV, MIPE4.0, CellTiter-Glo, qHTS (AID 1347063; cut-off not given, nearly all actives have AC50 up to about 30 µM;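 also: compound exposure lasted 48 hours before the viability readout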); conditions: SU-DIPG-IV viability, CellTiter-Glo ATP luminescence

Structure (SMILES) | outcome
O=c1c(-c2ccc(O)cc2)coc2cc(O)ccc12 | inactive
CC(CCc1ccc(O)cc1)NCCc1ccc(O)c(O)c1 (stereo not given) | inactive
NC(=O)c1cccc(N)c1 | inactive
CCOC(=O)C1=C(O)C(=O)N(Cc2ccccc2)C1 | inactive

test system: not listed separately; experiment: viability loss in pontine glioma line – cell-based, SU-DIPG-XXV, MIPE5.0, CellTiter-Glo, qHTS, dose response (AID 1347065; cut-off not given, nearly all actives have AC50 up to about 26 µM;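 also: cells exposed to compound for 48 hours before ATP readout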); conditions: CellTiter-Glo ATP luminescence

Structure (SMILES) | outcome | AC50
NC(=O)c1cccc(N)c1 | inactive | –
C[C@@]12C(=O)OC(=O)[C@]1(C)[C@H]1CC[C@@H]2O1 | – | 1860 nM (active)
CCOC(=O)C1=C(O)C(=O)N(Cc2ccccc2)C1 | inactive | –

test system: not listed separately; experiment: SU-DIPG-VI glioma cell viability, MIPE4.0 library, CellTiter-Glo luminescence, qHTS (AID 1347066; cut-off not given, nearly all actives have AC50 up to about 30 µM;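 also: cells exposed to compound for 48 hours before readout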); conditions: CellTiter-Glo ATP luminescence

Structure (SMILES) | outcome
O=c1c(-c2ccc(O)cc2)coc2cc(O)ccc12 | inactive
NC(=O)c1cccc(N)c1 | inactive
CCOC(=O)C1=C(O)C(=O)N(Cc2ccccc2)C1 | inactive

test system: not listed separately; experiment: JHH-DIPG-1 glioma cell viability, MIPE5.0 library, CellTiter-Glo luminescence, qHTS (AID 1347067; cut-off not given, nearly all actives have AC50 up to about 26 µM;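 also: cells exposed to compound for 48 hours before readout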); conditions: JHH-DIPG-1 glioma viability, CellTiter-Glo ATP luminescence

Structure (SMILES) | outcome | AC50
O=c1c(-c2ccc(O)cc2)coc2cc(O)ccc12 | inactive | –
NC(=O)c1cccc(N)c1 | inactive | –
C[C@@]12C(=O)OC(=O)[C@]1(C)[C@H]1CC[C@@H]2O1 | – | 2350 nM (active)
CCOC(=O)C1=C(O)C(=O)N(Cc2ccccc2)C1 | inactive | –

test system: not listed separately; experiment: SU-DIPG-XXV glioma cell viability, MIPE5.0 library, qHTS (AID 1347068; cut-off not given, nearly all actives have IC50 up to about 30 µM;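 as to IC50: cells exposed to compound for 48 hours before viability readout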); conditions: not given

Structure (SMILES) | outcome | IC50
O=c1c(-c2ccc(O)cc2)coc2cc(O)ccc12 | inactive | –
NC(=O)c1cccc(N)c1 | inactive | –
C[C@@]12C(=O)OC(=O)[C@]1(C)[C@H]1CC[C@@H]2O1 | – | 2950 nM (active)

test system: not listed separately; experiment: sensitizers of A549 cells to miR-34 induction, primary screen, imaging, A549 dox-inducible miR-34, nuclei and caspase counts (AID 1347080;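 active = compounds whose cell count with miR-34 switched on is under 0.7 times the count with it off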); conditions: A549 miR-34 inducible, Hoechst nuclei count, 48 h; stronger effect = lower value; cell number ratio, induced over uninduced

Structure (SMILES) | fold change
O=C(O)c1cc([N+](=O)[O-])ccc1NCCCc1ccccc1 | 1.03 (inactive) and 0.858 (inactive) and 0.935 (inactive)
C[C@@]12C(=O)OC(=O)[C@]1(C)[C@H]1CC[C@@H]2O1 | 0.592 (active) and 1.01 (inactive)
CCCC(=O)Nc1ncnc2c1ncn2[C@@H]1O[C@@H]2COP(=O)(O)O[C@H]2[C@H]1OC(=O)CCC | 1.04 (inactive) and 0.902 (inactive)
CCOC(=O)C1=C(O)C(=O)N(Cc2ccccc2)C1 | 0.926 (inactive) and 0.964 (inactive)

same assay, conditions: A549 miR-34 inducible, Hoechst nuclei count, 48 h; measured here: relative caspase fold change +Dox/-Dox

Structure (SMILES) | fold change
O=C(O)c1cc([N+](=O)[O-])ccc1NCCCc1ccccc1 | 1.22 and 0.934 and 0.883
C[C@@]12C(=O)OC(=O)[C@]1(C)[C@H]1CC[C@@H]2O1 | 2.6 and 1.41
CCCC(=O)Nc1ncnc2c1ncn2[C@@H]1O[C@@H]2COP(=O)(O)O[C@H]2[C@H]1OC(=O)CCC | 0.758 and 0.739
CCOC(=O)C1=C(O)C(=O)N(Cc2ccccc2)C1 | 1.46 and 1.07

same assay, conditions: A549 miR-34 inducible, Hoechst nuclei count, 48 h; measured here: total cells with miR-34 induction; stronger effect = lower value

Structure (SMILES) | cell count
O=C(O)c1cc([N+](=O)[O-])ccc1NCCCc1ccccc1 | 10800 and 5570 and 8160
C[C@@]12C(=O)OC(=O)[C@]1(C)[C@H]1CC[C@@H]2O1 | 223 and 535
CCCC(=O)Nc1ncnc2c1ncn2[C@@H]1O[C@@H]2COP(=O)(O)O[C@H]2[C@H]1OC(=O)CCC | 5610 and 9020
CCOC(=O)C1=C(O)C(=O)N(Cc2ccccc2)C1 | 9870 and 8960

same assay, conditions: A549 miR-34 inducible, Hoechst nuclei count, 48 h; measured here: total cells without miR-34 induction

Structure (SMILES) | cell count
O=C(O)c1cc([N+](=O)[O-])ccc1NCCCc1ccccc1 | 10500 and 6480 and 8730
C[C@@]12C(=O)OC(=O)[C@]1(C)[C@H]1CC[C@@H]2O1 | 376 and 530
CCCC(=O)Nc1ncnc2c1ncn2[C@@H]1O[C@@H]2COP(=O)(O)O[C@H]2[C@H]1OC(=O)CCC | 5380 and 10000
CCOC(=O)C1=C(O)C(=O)N(Cc2ccccc2)C1 | 10700 and 9300

test system: not listed separately; experiment: inhibitors of Cryptococcus chitosan production, flow cytometry, Cibacron Brilliant Red staining (AID 1347148); conditions: Cryptococcus neoformans chitosan, stronger effect = lower value; at 10 µM unless noted;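 also: compound exposure lasted three days at 37 degrees C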

Structure (SMILES) | fold fluorescence
O=C(O)c1cc([N+](=O)[O-])ccc1NCCCc1ccccc1 | 4.56 [at 166.5 µM] (inactive)
NC(=O)c1cccc(N)c1 | 5.59 [at 367.2 µM] (inactive)
CCCC(=O)Nc1ncnc2c1ncn2[C@@H]1O[C@@H]2COP(=O)(O)O[C@H]2[C@H]1OC(=O)CCC | 10.2 [at 101.8 µM] (inactive)

— PubChem BioAssay
